In the library only some 10% were active in any assay of this set; here they are far more common.
MCF10A rerep: inducers of DNA re-replication in MCF 10A breast cells; MCF 10A DNA re-replication, Hoechst nuclear intensity, 48 h; 350,000 compounds, 2.9% hits; Potency, µM (series often up to 46.1 µM), for inactives: top-dose activity, positive = re-replication, most hits filed as activators; also: % of control where 0% means no effect; nearly all actives have a fitted effect of over 50% in size
RORg inh: inhibitors of mouse ROR gamma transcriptional activity; P51450; Drosophila S2 Gal4-RORgamma UAS-luciferase reporter, 20 h; Potency, µM (top dose mostly 53.6 µM), for the others: at the top dose activity change, negative = inhibition, actives largely listed as inhibitors; 310,000 compounds, 5.4% hits; also: % is scaled to controls: 0 for no effect and ±100 for the full control effect; nearly all actives have a fitted effect of over 60% in size
Target sequence (P51450 whole entry, looked up, the tested form may be a part): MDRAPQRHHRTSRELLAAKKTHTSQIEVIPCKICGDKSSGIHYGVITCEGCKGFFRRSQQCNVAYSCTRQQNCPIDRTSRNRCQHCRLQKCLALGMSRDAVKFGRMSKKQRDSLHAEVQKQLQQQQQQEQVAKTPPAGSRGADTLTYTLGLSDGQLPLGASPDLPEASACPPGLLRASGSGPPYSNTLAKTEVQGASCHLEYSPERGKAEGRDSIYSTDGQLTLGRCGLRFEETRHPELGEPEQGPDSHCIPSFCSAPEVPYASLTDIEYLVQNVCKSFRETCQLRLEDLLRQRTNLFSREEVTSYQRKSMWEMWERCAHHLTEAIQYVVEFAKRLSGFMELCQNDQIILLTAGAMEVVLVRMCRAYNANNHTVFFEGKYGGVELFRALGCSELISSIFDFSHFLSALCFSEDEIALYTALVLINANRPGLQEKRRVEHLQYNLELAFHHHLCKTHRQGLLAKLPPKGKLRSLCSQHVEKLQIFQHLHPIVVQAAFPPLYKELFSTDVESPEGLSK
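ROR gamma transcriptional activity was tracked as Gal4-UAS luciferase output in stably transfected Drosophila Schneider cells, with compound added 1 hr before 700 uM copper sulfate induction and a 20 hr ambient-temperature incubation.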
VP16 counter: inhibits Gal4-VP16 luciferase reporter, ROR gamma counter-screen; Drosophila S2 Gal4-VP16 UAS-luciferase, luminescence, 20 h; Potency, µM (doses to about 53.6 µM), inactives show at the top dose activity, negative = inhibition, most hits filed as inhibitors; 310,000 compounds, 3.5% hits; AID 2546;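 also: Gal4-VP16 expression switched on by copper sulfate through the metallothionein promoter; % is scaled to controls: 0 for no effect and ±100 for the full control effect; nearly all actives have a fitted effect of over 50% in size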
ELG1 repair inh: ELG1-dependent DNA repair inhibition; HEK293T ELG1-luciferase reporter, luminescence, 16 h; DNA damage induced by 5-fluorouridine; Potency, µM (highest dose often 46.1 µM), inactives show top-dose activity change, negative = inhibition, hits mostly inhibitors; 330,000 compounds, 2.3% hits; also: % is scaled to controls: 0 for no effect and ±100 for the full control effect; nearly all actives have a fitted effect of over 55% in size
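5-Fluorouridine DNA damage + compound/DMSO, 2,000 cells/well, 16 h, 37 °C/5% CO2. ONE-Glo, 30 min RT, luminescence. Readout = decrease in reporter signal.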
SW480 rereplic: inducers of DNA re-replication in SW480 colon cancer cells; SW480 DNA re-replication, Hoechst DNA content imaging, 48 h; Potency, µM (series often up to 46.1 µM), without a hit: top-dose re-replication activation, actives largely listed as activators; 340,000 compounds, 1.8% hits; also: % of control where 0% means no effect; nearly all actives have a fitted effect of over 55% in size
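Image-based DNA-content assay: after two days of treatment, nuclei were labelled with the DNA dye Hoechst and imaged, and hits were compounds raising the count of nuclei showing high fluorescence intensity.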
* hit, by the source's call; u = inconclusive; x = not tested or not shown; [ ] = remark or other dose. Calls follow the shape of the dose curve; as a rule, active = well fitted curve in the direction sought with a large enough effect; inconclusive = small, poorly fitted or top-dose-only effect, or another doubt; inactive = no such curve, though single readings can be large; an effect the other way counts as inactive or inconclusive. Potency is read from the fitted curve at half-maximal effect.

SMILES	MCF10A rerep	RORg inh	VP16 counter	ELG1 repair inh	SW480 rereplic
CC(c1ccccc1)n1c(-c2ccccc2F)n[nH]c1=S (stereo unspecified)	-2.1%	7.08µM*	6.31µM*	-10.7%	0.1%
Cc1nn(CC(=O)Nc2cccnc2)c(C)c1[N+](=O)[O-]	7.3%	14.0%	-11.5%	1.1%	-1.8%
COc1cc(-c2nc3ccccc3s2)ccc1O	0.1%	-7.2%	-10.1%	u	-5.3%
CN(C)c1ccc(/C=N/NC(=S)NCc2ccccc2)cc1	u	0.447µM*	2.82µM*	12.7%	-2.4%
CC1(C)Cc2c(C#N)c(NCCc3ccccc3)nc(-c3ccco3)c2CO1	14.6µM*	1.4%	1.0%	0.0%	6.51µM*
Cc1c(C(=O)NC2CCCc3ccccc32)oc2ccccc12 (stereo unspecified)	12.0%	4.47µM*	7.9%	-16.2%	3.5%
O=C(Cc1ccccc1)NNC(=O)c1ccccc1C(=O)O	-0.3%	3.16µM*	5.4%	10.6%	-0.4%
COc1ccc2[nH]c(C(=O)N3CCC(n4nccc4NC(=O)C4CC4)CC3)c(C)c2c1	0.0%	16.5%	-3.9%	-4.6%	-19.2%
COC(=O)c1ccc(NC(=S)NC2CCc3ccccc32)cc1 (stereo unspecified)	u	7.94µM*	u	7.1%	u
Cc1nn(-c2ccc(F)cc2)c(Cl)c1/C=N/NC(=O)c1cccc(S(=O)(=O)N2CCCC2)c1	-0.8%	-25.0%	-23.3%	0.4%	-8.4%
CCC(C)Sc1cc(-c2nc3ccccn3c2NC2CCCCC2)ccc1OC (stereo unspecified)	20.6µM*	x	x	u	16.4µM*
Cc1nn(C)cc1/C=N/NC(=O)c1ccc2c(c1)OCO2	u	-12.0%	0.6%	u	-3.4%
Cc1cc(C(=O)NNC(=S)NC(C)c2ccccc2)c2ccccc2n1 (stereo unspecified)	6.7%	5.01µM*	-26.7%	-11.1%	-0.2%
O=C(CNc1cccc(C(F)(F)F)c1)N/N=C/c1cccc(Br)c1	20.6µM*	u	u	2.1%	-0.4%
CNC(=O)c1[nH]cnc1C(=O)Nc1cccc(Cl)c1	-13.2%	x	x	u	-5.7%
CC(C)(C)n1nnnc1CN1CCN(C(c2ccccc2)c2ccccc2)CC1	3.4%	8.0%	u	18.4µM*	-3.1%
C[C@@H]1C2CC(C/C2=N\NC(=O)c2ccncc2)C1(C)C (stereo partly specified)	-0.7%	7.94µM*	12.6µM*	9.7%	2.5%
O=C(N/N=C/c1cccc(F)c1)c1ccc(Cl)cc1	0.9%	u	-6.1%	u	4.0%
Cc1ccc(OCC(=O)N(C)Cc2ccccc2)c([N+](=O)[O-])n1	-3.6%	-22.0%	1.4%	1.8%	-8.3%
COc1ccc(Nc2nc3ccccc3n2C)cc1	0.8%	-22.2%	6.9%	u	-5.3%
CNC(=O)c1[nH]cnc1C(=O)Nc1ccccc1OC	-2.2%	12.6µM*	15.8µM*	u	-13.7%
CC(=O)Nc1ccc(NC(=O)COC(=O)c2c3c(nc4ccccc24)CCN(Cc2ccccc2)C3)cc1	u	u	-1.3%	2.31µM*	13.1%
Cc1cc(Br)ccc1OCC(=O)NNC(=O)c1cnccn1	-9.3%	8.91µM*	u	-8.9%	0.0%
CC[C@]12c3[nH]c4ccc(Cl)cc4c3CCN1C(=O)[C@@H](CC(=O)NCc1cccc(C(F)(F)F)c1)C[C@@H]2C(=O)N1CCN(C(=O)C2CC2)CC1	u	x	x	u	6.5%
CCCNC(=O)COc1ccc(S(=O)(=O)Nc2ccc(C)cc2)cc1	-0.9%	22.7%	4.3%	-19.9%	-6.6%
SMILES	MCF10A rerep	RORg inh	VP16 counter	ELG1 repair inh	SW480 rereplic
C#Cc1ccc([C@@H]2C=C(C(=O)NCc3ccccc3)O[C@H](OCCCCO)C2)cc1	9.6%	x	x	x	u
CCOC=C1C(=O)N(C(C)=O)c2cc(OC)c(OC)cc21	-2.9%	x	x	x	1.3%
c1ccc2c(c1)OCCOCCOCCOCCOc1ccccc1OCCOCCOCCO2	2.7%	12.9%	-6.0%	-27.2%	u
C=C(Br)Cn1c(CCC)nc2ccccc21	19.8%	u	-4.3%	5.5%	-1.4%
O=C(NNC(=S)Nc1ccccc1C(F)(F)F)C1CC1	2.6%	20µM*	6.0%	2.4%	-0.3%
O=C(COc1ccc(-c2ccccc2)cc1)N1CCN(C(=O)c2cccs2)CC1	-3.7%	8.9%	11.1%	u	-86.9%
COc1ccc(C(=O)N(Cc2ccco2)Cc2cc3cc(C)ccc3[nH]c2=O)cc1OC	3.4%	x	x	x	9.9%
O=c1[nH]c(/C=C/c2ccc(Br)cc2)nc2ccccc12	u	-19.1%	-0.2%	u	-5.9%
O=C(NCC1CCCO1)c1csc2c1CCCCC2 (stereo unspecified)	2.59µM*	16.1%	2.9%	u	1.5%
C/C(=N\NC(=S)NC1CCCCC1)c1cccc(Br)c1	u	2.24µM*	1µM*	u	-3.2%
Cc1cccc(-n2nc(C(=O)c3ccco3)cc(-c3nc4ccccc4[nH]3)c2=N)c1	-2.4%	2.51µM*	5.01µM*	13µM*	2.0%
c1cc2c(cc1C1CCCCC1)c1c3n2CCN=C3CCC1	16.4µM*	23.8%	2.1%	-2.2%	20.6µM*
CC(C)(C)c1cc[n+](/C(C(=S)Nc2ccccc2F)=C(/[O-])c2ccc3c(c2)OCCO3)cc1	-0.9%	10µM*	-9.9%	3.3%	8.7%
COc1ccc(C(=O)NC(=S)Nc2ccccc2N2CCOCC2)cc1[N+](=O)[O-]	u	6.31µM*	10µM*	18.4µM*	-5.4%
O=C(N/N=C/c1ccc[nH]1)c1ccc([N+](=O)[O-])cc1	-2.3%	3.98µM*	5.62µM*	u	-9.8%
CCOC(=O)Nc1ccc2c(COC(=O)C(NS(=O)(=O)c3ccc(Cl)cc3)C(C)O)cc(=O)oc2c1 (stereo unspecified)	1.1%	x	x	20.6µM*	0.7%
Cc1ccc(OCCSc2nc3ccccc3n2CC(=O)O)cc1C	0.5%	-13.2%	-1.9%	10.0%	-17.7%
CC(=O)N/N=C(\C)c1cccc(C(F)(F)F)c1	-15.9%	-1.6%	17.8%	-12.8%	-4.8%
O=C(CSc1ccccc1F)NCCCN1CCCC1=O	-0.8%	x	x	29.6%	3.8%
C=CCNc1nc(NCCN2CCOCC2)nc(OC)n1	-2.5%	-14.0%[10 µM]	-3.4%	2.8%	0.3%
COc1cc(CNn2cn[nH]c2=S)cc(Cl)c1OCc1ccccc1	19.3%	3.55µM*	u	11.8%	-0.7%
COc1cc(C(=O)Nc2cc(S(=O)(=O)N3CCOCC3)ccc2N2CCOCC2)cc(OC)c1C	-0.2%	x	x	x	-21.6%

Screening data (PubChem BioAssay)
